Experimental data: PubChem BioAssay (NCI)
Compounds without any hit were thinned out: in the full panel of roughly 83,000, 20% have a hit.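 Compound tested at a single concentration for 48 hours in 96-well plates; a percent growth value below 10 was scored as active.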 Activity calls are given as the source filed them.

Assays:
Assay in all cases: NCI-60 one-dose screen, 48 h (100 = growth as untreated, 0 = no growth, -100 = all killed)
Details in all cases: 10 µM unless noted
T-47D breast = test system: T-47D breast
BT-549 breast = test system: BT-549 breast
MDA-MB-435 melanoma = test system: MDA-MB-435 melanoma
SW-620 colon = test system: SW-620 colon
MCF7 breast = test system: MCF7 breast
HCT-116 colon = test system: HCT-116 colon
HCC-2998 colon = test system: HCC-2998 colon
KM12 colon = test system: KM12 colon

Measured: growth

CCn1cc(C(=O)N/N=C/c2cccs2)c(=O)c2cc(F)c(N3CCNC(C)C3)c(F)c21 (stereo not drawn)
active: SW-620 colon -16.8% | MCF7 breast -77.4%
inactive: T-47D breast 77.8% | BT-549 breast 61.6% | MDA-MB-435 melanoma 92.2% | HCT-116 colon 94.5% | HCC-2998 colon 28.6% | KM12 colon 83.5%

COc1ccc(-c2nc(SCC(C)C)nc(N/N=C\c3ccc(F)cc3)c2C#N)cc1
inactive: T-47D breast 80.7% | BT-549 breast 89.9% | MDA-MB-435 melanoma 92.5% | SW-620 colon 67.9% | MCF7 breast 81.2% | HCT-116 colon 60% | HCC-2998 colon 104% | KM12 colon 97.4%

CCOP(=O)(OCC)c1nc(-c2ccccc2)oc1NCc1cccnc1
inactive: T-47D breast 85.5% | BT-549 breast 111% | MDA-MB-435 melanoma 104% | SW-620 colon 101% | MCF7 breast 103% | HCT-116 colon 102% | HCC-2998 colon 106% | KM12 colon 111%

O=C(OCc1ccc2c(Cl)cc(Cl)c(O)c2n1)n1cncn1
inactive: T-47D breast 36.1% | BT-549 breast 50.4% | MDA-MB-435 melanoma 27.9% | SW-620 colon 24.7% | MCF7 breast 23.2% | HCT-116 colon 30.1% | HCC-2998 colon 54.4% | KM12 colon 21.8%

Cc1c(-c2nc3ccc(F)cc3c(=O)[nH]2)c2ccccc2n1C
active: MDA-MB-435 melanoma -38.8%
inactive: T-47D breast 36.1% | BT-549 breast 43.8% | SW-620 colon 16.1% | MCF7 breast 19.1% | HCT-116 colon 25.1% | HCC-2998 colon 53% | KM12 colon 22%

C=CCn1c(SCC(=O)Nc2ccc(C(=O)/C=C/c3ccc(Cl)cc3)cc2)nnc1-c1cc(-c2ccc(S(N)(=O)=O)cc2)nc2ccccc12
active: HCT-116 colon -31.5%
inactive: T-47D breast 81.8% | BT-549 breast 80.5% | MDA-MB-435 melanoma 76.1% | SW-620 colon 100% | MCF7 breast 38.6% | HCC-2998 colon 101% | KM12 colon 87.2%

O=C(CSc1nc(-c2ccccc2)[nH]c1S(=O)(=O)c1ccccc1)NC1CC1
inactive: T-47D breast 46.3% | BT-549 breast 105% | MDA-MB-435 melanoma 108% | SW-620 colon 104% | MCF7 breast 65.2% | HCT-116 colon 94.2% | HCC-2998 colon 69% | KM12 colon 100%

CCN(CC)c1ccc(/C=C/C(=O)c2ccc(Nc3nc(Nc4ccccc4)nc(Nc4ccccc4)n3)cc2)cc1
inactive: T-47D breast 12.3% | BT-549 breast 52.1% | MDA-MB-435 melanoma 51.4% | SW-620 colon 70.3% | MCF7 breast 29.2% | HCT-116 colon 50.2% | HCC-2998 colon 66.5% | KM12 colon 45.4%

O=C(O)[C@@H]1c2ccccc2-c2ccccc2[C@H]1C(=O)O
inactive: T-47D breast 102% | BT-549 breast 114% | MDA-MB-435 melanoma 100% | SW-620 colon 101% | MCF7 breast 94.6% | HCT-116 colon 92.6% | HCC-2998 colon 100% | KM12 colon 105%

Cc1cc(=O)[nH]c2c(C#N)cnn12
inactive: T-47D breast 99.6% | BT-549 breast 107% | MDA-MB-435 melanoma 104% | SW-620 colon 92.4% | MCF7 breast 93.2% | HCT-116 colon 98.5% | HCC-2998 colon 101% | KM12 colon 107%

CS(=O)(=O)c1cccc(-c2c(-c3cccc(OS(N)(=O)=O)c3)nc3sccn23)c1
inactive: T-47D breast 79.3% | BT-549 breast 100% | MDA-MB-435 melanoma 102% | SW-620 colon 99.7% | MCF7 breast 92% | HCT-116 colon 97.9% | HCC-2998 colon 104% | KM12 colon 103%

Cn1c(=O)c2[nH]c(N/N=C/c3ccccc3Br)nc2n(C)c1=O
inactive: T-47D breast 108% | BT-549 breast 99% | MDA-MB-435 melanoma 113% | SW-620 colon 109% | MCF7 breast 91.4% | HCT-116 colon 103% | HCC-2998 colon 118% | KM12 colon 98.6%

Fc1cc2c(cc1Cl)N(c1ncnc3ccc(-c4cnc5[nH]ncc5c4)cc13)CC2
inactive: T-47D breast 17.8% | BT-549 breast 62.8% | MDA-MB-435 melanoma 74.1% | SW-620 colon 80.2% | MCF7 breast 30.9% | HCT-116 colon 70.3% | HCC-2998 colon 69.1% | KM12 colon 77.8%

O=C(Nc1ncc(Cc2ccc(Cl)c(C(F)(F)F)c2)s1)c1ccc2nnsc2c1
inactive: T-47D breast 24.8% | BT-549 breast 65.5% | MDA-MB-435 melanoma 22.6% | SW-620 colon 44.3% | MCF7 breast 20.4% | HCT-116 colon 45% | HCC-2998 colon 10.6% | KM12 colon 37.8%

COc1ccc(C2=Nc3c/c(=C\c4c(O)[nH]c5ccc(Cl)cc45)ccc3=N2)cc1
inactive: T-47D breast 53.7% | BT-549 breast 35.3% | HCT-116 colon 33.6% | HCC-2998 colon 35.5% | KM12 colon 17.1%
active: MDA-MB-435 melanoma -68.5% | SW-620 colon 5.99% | MCF7 breast 0.287%

COC1=CC(c2ccc[nH]2)=N/C1=C\c1[nH]c(C)c(C(=O)OCc2ccccc2)c1C
active: T-47D breast -73.4% | BT-549 breast -13.8% | MDA-MB-435 melanoma -69.7% | SW-620 colon -25.5% | MCF7 breast -76.3% | HCT-116 colon -75.4% | HCC-2998 colon -54.5% | KM12 colon -71.3%

CC1=C(Nc2ccc(N3CCN(C)CC3)cc2)C(=O)c2cncnc2C1=O
active: T-47D breast -44.2% | MDA-MB-435 melanoma -83.7% | HCT-116 colon 6.39%
inactive: BT-549 breast 101% | SW-620 colon 75.8% | MCF7 breast 61.9% | HCC-2998 colon 126% | KM12 colon 91.2%

CS(=O)(=O)Nc1cc(-c2ccc3ncnc(Nc4c(Cl)ccc5c4OCO5)c3c2)cnc1Cl
active: T-47D breast -30.6% | BT-549 breast -26% | MDA-MB-435 melanoma -24.9% | SW-620 colon 2.07% | MCF7 breast 0.196% | HCT-116 colon -22.6% | HCC-2998 colon -36% | KM12 colon -39.7%

Nc1nc(=S)c2ncn(C3OC(COP(=O)(O)O)C(O)C3O)c2[nH]1 (stereo not drawn)
inactive: T-47D breast 30.4% | BT-549 breast 48.8% | MDA-MB-435 melanoma 15.5% | SW-620 colon 32.2% | HCT-116 colon 22.9% | HCC-2998 colon 20.8% | KM12 colon 18.4%
active: MCF7 breast 9.34%

COc1cc2c(c(OC)c1OC)-c1ccc(OC)c(=O)cc1[C@@H](NC(=O)CCl)CC2
inactive: T-47D breast 73.7% | SW-620 colon 21.3% | MCF7 breast 18.1%
active: BT-549 breast -48.8% | MDA-MB-435 melanoma 8% | HCT-116 colon -39.3% | HCC-2998 colon 5.69% | KM12 colon -10.3%

Cc1ccc(-c2nc(N3CCNCC3)c3oc(-c4ccccc4)nc3n2)cc1
active: T-47D breast -57.8% | MDA-MB-435 melanoma -81% | SW-620 colon -55.1% | MCF7 breast -74.6% | HCT-116 colon -71% | HCC-2998 colon -61.1% | KM12 colon -89.1%
inactive: BT-549 breast 85.1%

CN(C)c1ccc(/C=C/C(=O)c2ccc(-n3cc(CN4CCN(c5cc6c(cc5F)c(=O)c(C(=O)O)cn6C5CC5)CC4)nn3)cc2)cc1
inactive: T-47D breast 76.8% | BT-549 breast 32% | MDA-MB-435 melanoma 64.7% | SW-620 colon 43.2% | MCF7 breast 24.2% | HCC-2998 colon 79.3% | KM12 colon 32.9%
active: HCT-116 colon -10.3%

CN(C)CCCn1c2c(c3ncccc3c1=O)C(=O)c1ccccc1-2
inactive: T-47D breast 47.8% | BT-549 breast 67.3% | MDA-MB-435 melanoma 64% | SW-620 colon 24% | MCF7 breast 11.8% | HCT-116 colon 11.2% | HCC-2998 colon 63.9% | KM12 colon 40.9%

CCOC(=O)C(=Cc1cccc(Cl)c1)C(=O)OCC
active: T-47D breast -5.34% | MDA-MB-435 melanoma 6.41% | SW-620 colon -46.6% | MCF7 breast 8.93% | HCT-116 colon -47.5%
inactive: BT-549 breast 42.6% | HCC-2998 colon 77.1% | KM12 colon 18%

Oc1c(Cl)cc(Cl)c2ccc(Cn3cc(-c4ccc(C(F)(F)F)cc4)nn3)nc12
active: SW-620 colon 7.74% | HCT-116 colon 8.81%
inactive: T-47D breast 55.4% | BT-549 breast 77.7% | MDA-MB-435 melanoma 59.5% | MCF7 breast 29.4% | HCC-2998 colon 105% | KM12 colon 101%

CCCNC(=O)Oc1ccc(/C(=C(/C)Cc2ccc(OC)cc2)c2ccc(OCCCN(C)C)cc2)cc1
inactive: T-47D breast 70.2% | BT-549 breast 91.6% | MDA-MB-435 melanoma 80.3% | SW-620 colon 97.1% | MCF7 breast 36.3% | HCT-116 colon 59.5% | HCC-2998 colon 77.7% | KM12 colon 84.1%

CCNc1nc(-c2ccc(Cl)c(OC)c2)c(-c2ccnc(NCCCNS(=O)(=O)c3ccc(Cl)cc3)n2)s1
inactive: T-47D breast 37.4% | BT-549 breast 52% | MDA-MB-435 melanoma 24.8% | SW-620 colon 80.9% | MCF7 breast 66.3% | HCT-116 colon 42.4% | HCC-2998 colon 102% | KM12 colon 65.3%

O=C(/C=C/c1cccs1)c1ccc(Cl)nc1
inactive: T-47D breast 97.3% | BT-549 breast 101% | MDA-MB-435 melanoma 94.2% | SW-620 colon 105% | MCF7 breast 67.7% | HCT-116 colon 91.1% | HCC-2998 colon 111% | KM12 colon 104%

CC(C)=NNc1ccccn1
inactive: T-47D breast 15.4% | BT-549 breast 62.5% | MDA-MB-435 melanoma 55.2% | SW-620 colon 26.2% | MCF7 breast 18% | HCT-116 colon 23.6% | HCC-2998 colon 48.1% | KM12 colon 38.2%

COC(=O)c1cc(-c2ccc(OC)cc2)[nH]c1N/N=C/c1c(Cl)cccc1Cl
inactive: T-47D breast 45.5% | HCC-2998 colon 67.4%
active: BT-549 breast -9.36% | MDA-MB-435 melanoma -54.7% | SW-620 colon 9.62% | MCF7 breast 1.03% | HCT-116 colon -64.5% | KM12 colon 2.76%

CC/C(=C(/c1ccc(Cl)cc1)c1ccc(OCCN2CCCC2)cc1)c1ccc(OC)cc1
inactive: T-47D breast 43.7% | BT-549 breast 85.8% | MDA-MB-435 melanoma 73.5% | SW-620 colon 60.2% | MCF7 breast 18.5% | HCT-116 colon 65.9% | HCC-2998 colon 71.1% | KM12 colon 56%
